The campaign covered roughly 97,000 compounds. About 210 (0.22%) were called active. The sample holds actives, similar compounds and a random draw of the others, so the mix is not that of the screen. Cut-off read from the data, not from the text of the source: active = inhibition above about 45%; inactive = the rest.
molecular target: Sphingosine 1-phosphate receptor 2 (Homo sapiens) (UniProt O95136); assay: blockers of S1P2 receptor signalling – cell-based, primary screen (AID 736); conditions: cell-based S1P2 antagonist assay, at 5 µM, active compounds read high;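 note: CRE beta-lactamase reporter cells expressing human S1P2 stimulated with S1P; 0% = agonist at EC80 alone and 100% = agonist plus reference antagonist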
Sequence (O95136 whole entry, looked up): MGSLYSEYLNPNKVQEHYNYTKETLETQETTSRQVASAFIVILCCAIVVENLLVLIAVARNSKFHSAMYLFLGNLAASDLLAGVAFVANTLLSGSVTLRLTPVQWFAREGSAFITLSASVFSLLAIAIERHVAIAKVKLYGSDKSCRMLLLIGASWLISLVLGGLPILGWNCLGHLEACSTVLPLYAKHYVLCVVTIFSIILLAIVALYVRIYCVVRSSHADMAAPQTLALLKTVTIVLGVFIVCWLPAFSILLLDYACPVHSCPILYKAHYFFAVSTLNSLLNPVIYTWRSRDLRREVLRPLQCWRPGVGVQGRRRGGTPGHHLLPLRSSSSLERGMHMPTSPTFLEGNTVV

inhibition, active:
O=C(/C=C/Sc1ncn[nH]1)c1ccc(Cl)cc1 59.7%
Cc1nc2ccccc2cc1OCc1ccc(F)cc1 56.8%
COc1ccc(NC(=O)/C(Cl)=C(/Cl)S(=O)Cc2ccc(C)cc2)cn1 (stereo unspecified) 98.7%
CC1=C/C(=N\OS(=O)(=O)c2ccccc2)C=CC1=O 82.9%
Fc1ccc2[nH]c3c(N4CCN(Cc5ccc6c(c5)OCO6)CC4)ncnc3c2c1 80.7%
COC(=O)CN(C(=S)Nc1ccc(Cl)cc1)C1CC(=O)N(c2ccc(OC)cc2)C1=O (stereo unspecified) 54.6%

inhibition, inactive:
COc1ccc(C(=O)Cc2cnn(-c3ccccc3)c2)c(O)c1 -22.1%
Cn1nc([N+](=O)[O-])nc1Sc1ccc(C(C)(C)C)cc1 1.08%
C=C(C)C(=O)Nc1cccc(C(C)=O)c1 -17.2%
Cc1cc2cc3c(N)[nH]nc3nc2cc1C 6.72%
O=C1C(Cl)=C(N2CCOCC2)C(=O)N1c1ccccc1 11.4%
CCCCCCC(=O)Nc1nc(C)c(-c2csc(Nc3cc(Cl)ccc3OC)n2)s1 8.39%
FC(F)(F)c1nnc2ccc(N3CCN(c4ccccc4)CC3)nn12 0.81%
CCc1ccc(C2C(C#N)=C(N)Oc3n[nH]c(CC(=O)OC)c32)cc1 (stereo unspecified) -30.6%
CCOC(=O)c1cc(C#N)c(N2CCCCC2)nc1-c1ccccc1 1.48%
CCn1c2ccccc2c2cc(NC(=S)N3CCOCC3)ccc21 7.28%
CC(NC(=O)C1CCC(CNc2c(N3CCOCC3)c(=O)c2=O)CC1)c1ccccc1 (stereo unspecified) 4.51%
Cc1onc(-c2ccccc2Cl)c1C(=O)OCC(=O)c1ccccc1 -10%
Cc1cc(C)n2nc(C(=O)NC(C)(C)C)nc2n1 -24.4%
CC(C)CC(=O)N1CCC(O)(CS(=O)(=O)Cc2ccccc2)CC1 5.12%
O=C(/C=C/c1cc2c(cc1Br)OCO2)NCc1ccc(Cl)cc1 12.8%
O=C(CSCc1c(Cl)cccc1Cl)NN1C(=O)c2ccccc2C1=O 7.21%
CCOc1c(Br)cc(/C=C2\C(=O)N(CCC#N)N=C2C)cc1OC -33.3%
CC1CCN(CC(=O)c2c[nH]c3ccccc23)CC1 12.6%
Clc1ccc(CSc2nnc(/C=C/c3ccccc3)o2)c(Cl)c1 -0.17%
COCCn1c(C)cc(C2=NNC(=Nc3ccc(F)cc3)SC2)c1C 8.96%
Clc1ccc(Cl)c(Oc2ccc(Oc3nc(Cl)ccc3Cl)cc2)n1 -3.25%
O=C1CCCN1CCCNc1ncnc2c1[nH]c1ccccc12 15.4%
CCN(CC)CCn1c2ccc(Cl)cc2c2nc(C)sc21 -30.3%
CCCCc1nnc(NC(=O)CS(=O)(=O)Cc2ccccc2)s1 11.7%
COc1ccc(C(F)(F)F)cc1N/C=C\c1nnnn1-c1ccc(C)cc1 -17.3%
CCOc1cc(-c2cc(-c3ccc(OC)cc3)nc(N)c2C#N)ccc1O -25.8%
CC(C)C(NC(=O)c1ccc(Cl)cc1)C(=O)O (stereo unspecified) 18.8%
Cc1cc(C)cc(OCC(=O)NNC(=O)c2cc3ccccc3oc2=O)c1 -16.6%
Cc1ccc(-c2cnc(NC(=O)CCC(=O)N(C)Cc3ccccc3)n2C)cc1 15.9%
CCOC(=O)C1C(=O)NCC1c1ccccc1 (stereo unspecified) -4.06%
c1ccc(CC2CCN(c3nc4ccccc4n4cnnc34)CC2)cc1 -5.6%
O=C(Nc1ccn(Cc2ccccc2F)n1)c1ccc(COc2ccc(Cl)cc2Cl)o1 6.95%
Cc1ccc(OCc2nnc(NC(=O)OCC(C)C)s2)cc1 -11.9%
O=C(CSc1nnnn1-c1ccccc1)NCc1ccco1 -4.03%
O=c1cc(N2CCN(Cc3ccccc3)CC2)c(-c2ccccc2)n[nH]1 11.6%
CC(C)(C)n1nnnc1C(c1ccc(F)cc1)N1CCN(Cc2ccc3c(c2)OCO3)CC1 (stereo unspecified) 9.67%
CC(=O)NNc1cc(=O)c2c(=O)n(C)c(=O)n(C)c2[nH]1 22.2%
Cc1c(C=O)c2ccccn2c1C(=O)c1ccncc1 -13%
Cc1ccc(O/C=C2\OC(=O)c3ccccc32)cc1 -18.2%
CNC(=O)/C(=C\C=C\c1ccccc1)NC(=O)c1ccc([N+](=O)[O-])cc1 10.7%
Cc1ccc(N2CCN(/N=C/c3cccs3)CC2)cc1 22.6%
CCN(CC)Cc1csc2ccc(Br)cc12 -1.56%
O=C1Cc2ccccc2Sc2ccc(Cl)cc21 1.39%
Cc1ccc(S/C(=N\S(=O)(=O)c2ccc(Cl)cc2)c2ccccc2)cc1 -10.2%
CCCCCCCC(=O)NC(Nc1ccccc1OC)C(Cl)(Cl)Cl (stereo unspecified) -5.42%
CC(=O)c1ccc2c(c1)c1ccccc1n2CC(C)C -13.4%
O=C(Cc1ccc(-n2c(=O)c3sccc3n(Cc3ccc(F)cc3)c2=O)cc1)NCc1ccco1 14.3%
CC1CC(C)CN(CC(=O)N2c3ccccc3CCc3ccccc32)C1 (stereo unspecified) 3.76%
O=c1cc(CN2CCN(c3cccc(Cl)c3)CC2)c2cc3c(cc2o1)CCCC3 2.36%
O=C1COc2ccc(NC(=O)N3CCN(c4ccc(F)cc4)CC3)cc2N1 9.28%
COc1cccc(/C=N\Nc2nncc(-c3ccccc3)n2)c1 20.6%
O=C(Nc1ccc2ccccc2c1)Nc1ccc2snnc2c1 -5.16%
O=C(Nc1ccc2oc(-c3ccc4ccccc4c3)nc2c1)c1cccs1 7.93%
C=CCO/N=C(\C)c1c(O)c(C)c(-c2ccccc2)n(-c2ccccc2)c1=O 1.26%
Cc1nn(C)cc1/C=N/NC(=O)c1sc2ccccc2c1Cl -19.2%
Cc1ccc(-n2nc3cc(C)c(NC(=O)c4cccnc4)cc3n2)cc1 3.29%
O=C1c2ccccc2NC(c2ccc(-c3cccc(Cl)c3)o2)N1O (stereo unspecified) 9.34%
CC(N=Cc1nc(-c2ccccc2)oc1O)c1ccccc1 (stereo unspecified) -15.5%
Cc1cc(C=O)c(C)n1-c1ccc(NC2CCCCC2)c([N+](=O)[O-])c1 4.51%
COc1cc(/C=C(/NC(=O)c2ccccc2)C(=O)Nc2cccc(O)c2)c([N+](=O)[O-])cc1OC -3.81%
O=C(/C=C/c1ccc(Cl)cc1Cl)c1cccnc1 -15.8%
O=C(NCCN1CCN(Cc2ccccc2)CC1)c1cc2c(=O)[nH]c3ccccc3c2s1 -27.2%
O=C(Nc1cccc2ncccc12)c1ccc(-c2ccc(Cl)cc2Cl)o1 20.4%
Cc1ccc(-c2ccnc3nc(Sc4ncc(C(F)(F)F)cc4Cl)nn23)cc1 -3.44%
CCNC(=S)Nc1cccc(Cl)c1C 13.9%
Cc1cccc(C)c1OC(=O)CSc1nnc(-c2ccccc2)o1 -20%
Cc1cc2nc(SCCN3CCOCC3)[nH]c2cc1C 6.34%
CN(C)c1ccc(NC(=S)N(CCc2ccccc2)C2CC(=O)N(c3c(Cl)cccc3Cl)C2=O)cc1 (stereo unspecified) 14.5%
COc1ccc(OC)c(NC(=O)c2cnn(-c3ccccc3Cl)c2NC(=O)c2ccco2)c1 -6.97%
Cc1ccc(-c2nc(C)sc2CC(=O)O)cc1 10.8%
CCN(CC)C(=O)CSc1nnc(CNc2ccc(F)cc2)n1Cc1ccco1 -21.8%
O=C(Nc1ccc2c(c1)OCCO2)c1ccc(Cl)c(S(=O)(=O)N2CCCCC2)c1 -2.73%
CCOC(=O)C(C)n1cnc2sc(C)c(C)c2c1=O (stereo unspecified) -21.8%
COc1ccc(C(=O)Oc2cc(/C=N/NS(=O)(=O)c3ccc(C)cc3)ccc2OC)cc1 1.84%
CCSc1nnc(NC(=O)c2ccc(C)cc2)s1 0.05%
Cc1nn(C(C)CC(=O)O)c(C)c1C (stereo unspecified) -0.29%
O=c1c2ccccc2c(-c2ccc(F)cc2)nn1-c1ccc(C(F)(F)F)cc1 8.3%
O=C(NCC1CCCO1)c1ccc2ccccc2n1 (stereo unspecified) -13.9%
O=C(Nc1cccc2ccccc12)c1onc2c1CCCC2 -13%
CCCCNC(=O)C1CCCNC1=O (stereo unspecified) 0.22%
Cc1ccc(C(=O)/C=C/c2c(C)nn(-c3ccccc3)c2Cl)cc1 -1.65%
CC(=O)Oc1ccc(C(C)=O)c2c1OCCO2 -13%
C=CCN(C(=O)Nc1ccc2oc(C)nc2c1)c1ccccc1 3.19%
CCCNC(=S)N1CCC(NC(=O)C23CC4CC(CC(C4)C2)C3)CC1 22.7%
Cc1cc(O)cc(O)c1C(=O)Cc1cnn(-c2ccccc2)c1 -8.95%
CC(C)CC[n+]1ccn(C2=C([O-])c3ccccc3C(=O)/C2=N\S(=O)(=O)c2ccccc2)c1 18.2%
CCN(CC)S(=O)(=O)c1ccc(N2CCOCC2)c(C(=O)O)c1 0.01%
CC(C)(C)c1ccc(C(=O)NNC(=O)Cc2ccccc2)cc1 -7.08%
CC(=O)N1CCCc2cc(S(=O)(=O)CCC(=O)N3CCN(c4ccccc4)CC3)ccc21 0.06%
CCN(CC)S(=O)(=O)c1cc([N+](=O)[O-])ccc1NNC(=O)Nc1ccccc1 -2.47%

Source: PubChem BioAssay AID736 (The Scripps Research Institute Molecular Screening Center, 2007)
